Source: PubChem BioAssay
DT40 TDP1 no CPT – qHTS for Inhibitors of human tyrosyl-DNA phosphodiesterase 1 (TDP1): qHTS in cells in absence of CPT; DT40 Tdp1-/- hTDP1 cells, no CPT, ATP luminescence, 48 h; AID 686978, 2013; 420,000 tested, 15% active; Potency, µM (doses to about 46.2 µM), without a hit: at the top dose activity change, negative = growth inhibition, most hits filed as inhibitors; also: potency is read from the fitted curve at half-maximal effect; nearly all actives have a fitted effect of over 55% in size
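Seeded 400 DT40-hTDP1 cells/well (vehicle DMSO, no 20 nM CPT); pinned compounds; ≥48 hr at 37 °C; CellTiter-Glo luminescence as viability measure.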
IL-1B inflam inh – qHTS for Inhibitors of Inflammasome Signaling: IL-1-beta AlphaLISA Primary Screen; THP-1 LPS/ATP IL-1B secretion, AlphaLISA, 16 h; hits give low values; activity change, % at 57.5 µM; 360,000 tested, 4.7% active; AID 743279, 2014; in the data active = activity change below about -50%; inconclusive = mostly about -30% to -49%
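Secreted IL-1B measured by AlphaLISA bead assay after 16 h compound exposure of THP-1 cells; compounds (final up to 57.5 uM) added 1 h before LPS (250 ng/mL) and ATP (1.25 mM) stimulation; lower signal means less secretion.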
Six1-Eya2 inh – qHTS Assay for Inhibitors of the Six1/Eya2 Interaction | AlphaScreen GST-Six1/His-Eya2 binding, biochemical; hits give low values | activity change, % (no concentration beside the values) | 360,000 tested, 0.56% active | AID 651725, 2012; in the data active = activity change below about -65%; inconclusive = mostly about -30% to -63%
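Homogeneous AlphaScreen proximity assay pairing GST-Six1 with His-tagged Eya2 (added as 5X mix: 250 nM and 500 nM) in 50 mM Tris pH 8.0, 300 mM NaCl, 1 mM TCEP. Glutathione donor and nickel acceptor beads; 1 h, 37 °C, dark.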
DT40 TDP1 CPT – qHTS for Inhibitors of human tyrosyl-DNA phosphodiesterase 1 (TDP1): qHTS in cells in presence of CPT | Potency, µM (series often up to 46.2 µM), for the others: at the highest dose activity change, negative = growth inhibition, usual class: inhibitors | 420,000 tested, 12% active | chicken DT40 Tdp1-/-;hTDP1 cells + 20 nM CPT, ATP luminescence, 48 h; also: potency is read from the fitted curve at half-maximal effect; nearly all actives have a fitted effect of over 55% in size
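Cell growth measured by CellTiter-Glo luminescence after a minimum 48 h, 37 C compound exposure with 20 nM CPT in Tdp1-knockout DT40 cells stably expressing hTDP1, seeded 400/well; qHTS titration format.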
TDP1 inh – qHTS Assay for Inhibitors of Tyrosyl-DNA Phosphodiesterase (TDP1); recombinant TDP1, AlphaScreen DNA substrate cleavage; Potency, µM (top dose mostly 130 µM), inactives show at the top dose activity change, negative = inhibition, usual class: inhibitors; 350,000 tested, 0.28% active; AID 485290, 2010; also: potency is read from the fitted curve at half-maximal effect; nearly all actives have a fitted effect of over 40% in size
Target sequence (Q9NUW8 whole entry, looked up): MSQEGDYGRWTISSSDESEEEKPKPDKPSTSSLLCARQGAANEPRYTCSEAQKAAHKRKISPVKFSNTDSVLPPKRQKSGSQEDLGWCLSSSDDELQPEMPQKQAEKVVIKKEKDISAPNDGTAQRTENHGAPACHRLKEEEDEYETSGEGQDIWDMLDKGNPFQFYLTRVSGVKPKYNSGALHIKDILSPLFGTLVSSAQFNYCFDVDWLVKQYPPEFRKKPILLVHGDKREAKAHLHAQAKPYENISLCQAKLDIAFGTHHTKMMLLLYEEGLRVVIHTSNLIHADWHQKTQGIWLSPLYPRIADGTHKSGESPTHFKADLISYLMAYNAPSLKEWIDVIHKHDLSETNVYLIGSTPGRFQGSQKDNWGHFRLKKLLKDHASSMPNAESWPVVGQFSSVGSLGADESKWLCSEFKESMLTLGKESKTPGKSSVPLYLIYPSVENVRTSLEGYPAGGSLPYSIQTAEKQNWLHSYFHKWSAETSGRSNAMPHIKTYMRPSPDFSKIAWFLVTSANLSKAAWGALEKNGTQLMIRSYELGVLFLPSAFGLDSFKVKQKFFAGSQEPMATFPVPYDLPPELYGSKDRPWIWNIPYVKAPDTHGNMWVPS
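Here, a 5' biotin and 3' phosphotyrosine-FITC DNA oligonucleotide reports Tdp1 activity: intact substrate bridges AlphaScreen beads, while cleavage leaves a 3' phosphate and drops signal. All incubations at room temperature.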
CtBP-E1A inh – qHTS Assay for Inhibitors of the CtBP/E1A Interaction | 340,000 tested, 0.49% active | CtBP / adenovirus E1A interaction (AlphaScreen) | activity change, % (test concentration not listed) | AlphaScreen GST-E1A/His-CtBP binding, 1536-well; hits give low values; in the data active = activity change below about -65%; inconclusive = mostly about -30% to -63%
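Steps: dispense buffer (Tris pH 8.0, NaCl 300 mM, TCEP 1 mM, BSA, Tween 20); add 5X protein mix (GST-E1A, His-CtBP, 125 nM each); pin 23 nL compound; 2 h at 37 °C, dark; add 5X beads (50 ug/mL); 1 h; read.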
Starred values were filed as active, the others as inactive; ? = inconclusive; / = not tested or not shown; [ ] = another dose, or the depositor's remark. Rows were chosen to be rich in hits. Some 18% of all compounds tested hit in one or more screens of this group. Unless noted, calls follow the shape of the dose curve; as a rule, active = well fitted curve in the direction sought with a large enough effect; inconclusive = small, poorly fitted or top-dose-only effect, or another doubt; inactive = no such curve, though single readings can be large; an effect the other way counts as inactive or inconclusive. % is scaled to controls: 0 for no effect and ±100 for the full control effect.

SMILES	DT40 TDP1 no CPT	IL-1B inflam inh	Six1-Eya2 inh	DT40 TDP1 CPT	TDP1 inh	CtBP-E1A inh
CCOC(=O)C(C)N1N=C(/C=C/c2ccc(OC)cc2)CCC1=O (centres undefined)	13µM*	4.0	2.1	?	0.0%	9.3
Cc1cc(C)c(NC(=O)COCc2cc(-c3cccs3)on2)c(C)c1	?	/	/	18.4µM*	-1.2%	/
Cn1c(Cn2nnc3ccccc32)nnc1SCC(N)=O	-11.5%	23.8	1.2	-16.1%	7.3%	0.4
CC(C)=CCc1c2c(c(O)c3c(=O)c(O)c(-c4ccccc4)oc13)C=CC(C)(C)O2	-9.7%	/	/	-6.3%	7.2%	/
O=C(NC1CCCCCC1)c1nc2ncccn2n1	-4.5%	21.5	2.7	3.3%	0.0%	0.3
O=C(NCc1cccc(F)c1)c1[nH]c(C(F)(F)F)nc1-c1ccccc1	?	1.0	-1.1	?	/	-12.6
CC(C)=CCC/C(C)=C/CNC(=O)C[C@H]1C[C@H](C(=O)N2CCCCC2)[C@@]2(C)c3[nH]c4cc(-c5ccco5)ccc4c3CCN2C1=O	20.6µM*	-67.5*	-21.5	?	4.4%[56.1 µM]	-20.5
CC1(Oc2ccccc2)CCN(Cc2csc3ccccc23)C1 (centres undefined)	?	32.0	14.7	?	/	17.5
Cn1cccc1/C=N/NC(=O)C(O)c1ccccc1 (centres undefined)	-0.7%	-6.5	-3.1	0.4%	/	-3.1
CC1CN(C(=O)c2cc(S(=O)(=O)N3CCN(c4ccccc4)CC3)ccc2Cl)CC(C)O1 (centres undefined)	2.06µM*	5.2	-3.4	3.66µM*	6.3%	-1.8
CCOc1cc(/C=N/Nc2nc(-c3cccs3)c(NC(C)=O)s2)ccc1O	13µM*	-60.4*	-15.8	-2.9%	/	?
Cc1ccccc1-c1nc(CN2CCC(C(=O)N3CCN(c4ccccn4)CC3)CC2)c(C)o1	?	-0.3	-5.2	23.1µM*	2.6%	-6.6
CCOC(=O)C1CCCN(C(=O)COc2ccc(C(=O)c3ccccc3)cc2)C1 (centres undefined)	23.1µM*	8.8	-10.4	23.1µM*	4.8%	6.3
C=CCn1c(SCc2nc3sc(C(=O)O)c(C)c3c(=O)[nH]2)nnc1-c1ccc(C(C)(C)C)cc1	-3.7%	-16.2	-24.8	-7.7%	20µM*	-3.4
COC1=Nc2ccccc2N2CCN=C12	39.2%	-17.7	0.4	9.6%	/	-23.1
COc1cccc(N2CCN(C(=O)CCCCCNc3nc(=S)[nH]c4ccccc34)CC2)c1	9.2µM*	-174.9*	?	4.61µM*	5.5%	?
Cc1ccnc(NC(=O)c2cc3ccccc3o2)c1	-5.7%	?	7.8	-14.3%	0.1%	0.7
C[C@@H]1CN([C@H](C)CO)C(=O)CCCn2nncc2CO[C@@H]1CN(C)C(=O)NC1CCCCC1	-0.1%	1.4	5.2	-1.6%	/	2.0
Cc1oc2ncn(CC(C)C)c(=O)c2c1C(=O)NCCc1ccc(Cl)cc1	14.6µM*	/	/	?	4.2%	/
CC12CCC(C(=O)n3c1nc1ccccc13)C2(C)C (centres undefined)	20.6µM*	?	2.5	18.4µM*	-6.0%	0.1
